# Reference: PubChem BioAssay (NCI)
# The panel holds about 79,000 compounds, 15% with a hit somewhere; the sample as a whole holds those more often. A number with no mark means an inactive call. The source made the active and inactive calls. Cut-off read from the data, not from the text of the source: active = growth inhibition above about 70%; inactive = the rest.
# Experiments:
# [1] = NCI Yeast Anticancer Drug Screen. Data for the rad52 strain (AID 147);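 note: 0% = growth of vehicle-treated control cultures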; conditions: S. cerevisiae rad52 mutant growth inhibition, active compounds read high
# Procedure, shortened: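 DNA repair-defective yeast; compound exposure; growth scored against vehicle controls.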
# [2] = NCI Yeast Anticancer Drug Screen. Data for the wt1 strain (AID 149);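 note: 0% = growth of vehicle-treated wt1 cultures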; conditions: S. cerevisiae wt1 strain (SPY 50644) growth inhibition, active compounds read high
# Procedure, shortened: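 Readout: yeast growth inhibition, normalised to vehicle controls, in the wt1 strain exposed to test compounds.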
# [3] = NCI Yeast Anticancer Drug Screen. Data for the rad50EPP+ strain (AID 151);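 note: 0% = growth of vehicle-treated control cultures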; conditions: S. cerevisiae rad50 mutant strain, active compounds read high
# Procedure, shortened: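 rad50EPP+ yeast treated with test compounds. Readout: growth vs vehicle control.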
# [4] = NCI Yeast Anticancer Drug Screen. Data for the mgt1 strain (AID 153); conditions: S. cerevisiae mgt1 mutant growth inhibition, active compounds read high
# Procedure, shortened: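 Growth inhibition relative to vehicle controls was scored for the mgt1 yeast strain after compound exposure.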
# [5] = NCI Yeast Anticancer Drug Screen. Data for the rad50 strain (AID 155);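 note: 0% = growth of vehicle-only cultures of the same strain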; conditions: S. cerevisiae rad50 strain growth inhibition, active compounds read high
# Procedure, shortened: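 Compounds were tested on a yeast strain with an engineered DNA damage repair alteration; the reported value is growth inhibition normalised to vehicle treatment.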
# [6] = NCI Yeast Anticancer Drug Screen. Data for the mec2-1 strain (AID 157); conditions: S. cerevisiae mec2-1 strain, active compounds read high
# Procedure, shortened: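 Growth inhibition is read against vehicle-treated controls after compound exposure of the mec2-1 yeast strain, which is defective in DNA damage repair or cell cycle control.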
# [7] = NCI Yeast Anticancer Drug Screen. Data for the rad14 strain (AID 159);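 note: 0% = growth of vehicle-treated control cultures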; conditions: S. cerevisiae rad14 strain growth inhibition, active compounds read high
# Procedure, shortened: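 Compound-treated yeast with a defined DNA-repair lesion; growth inhibition normalised to vehicle-treated cultures.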
# [8] = NCI Yeast Anticancer Drug Screen. Data for the sgs1 mgt1 strain (AID 161);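 note: 0% = growth of cultures given vehicle only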; conditions: S. cerevisiae sgs1 mgt1 strain, active compounds read high
# Procedure, shortened: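 Yeast cells carrying a defined DNA-repair defect were exposed to test compounds. Growth inhibition was measured relative to vehicle-treated controls.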
# [9] = NCI Yeast Anticancer Drug Screen. Data for the cln2 rad14 strain (AID 165);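 note: 0% = growth equal to vehicle treated cultures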; conditions: S. cerevisiae cln2 rad14 strain, active compounds read high
# Procedure, shortened: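 Growth inhibition, relative to vehicle-treated controls, is the read-out. The test organism is a yeast strain with defined genetic alterations, cln2 rad14.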
# [10] = NCI Yeast Anticancer Drug Screen. Data for the bub3 strain (AID 167); conditions: S. cerevisiae bub3 mutant strain, active compounds read high
# Procedure, shortened: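 Growth of a checkpoint-deficient yeast mutant is measured after compound exposure. Values represent inhibition relative to vehicle.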
# [11] = NCI Yeast Anticancer Drug Screen. Data for the wt2 strain (AID 169);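 note: 0% = growth of vehicle-treated yeast cultures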; conditions: S. cerevisiae wt2 strain growth inhibition, active compounds read high
# Procedure, shortened: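 Compound exposure of yeast; growth compared with vehicle controls; inhibition reported.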
# [12] = NCI Yeast Anticancer Drug Screen. Data for the mlh1 strain (AID 171);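 note: 0% = growth of vehicle-treated control cultures of the same strain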; conditions: S. cerevisiae mlh1 strain growth inhibition, active compounds read high
# Procedure, shortened: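 Compounds are applied to a genetically altered yeast strain, and its growth is compared with that of vehicle-treated cultures to give percent inhibition.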
# [13] = NCI Yeast Anticancer Drug Screen. Data for the sgs1 strain (AID 173);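 note: 0% = growth of vehicle-only control cultures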; conditions: S. cerevisiae sgs1 mutant, active compounds read high
# Procedure, shortened: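 Compounds applied to genetically altered yeast; growth compared with vehicle-treated cultures to give % inhibition.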
# [14] = NCI Yeast Anticancer Drug Screen. Data for the mlh1 rad18 strain (AID 175); conditions: S. cerevisiae mlh1 rad18 strain growth inhibition, active compounds read high
# Procedure, shortened: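 Cells of a genetically altered yeast strain, deficient in DNA damage repair, were treated with compound. Their growth was then compared with that of vehicle-treated cultures to give inhibition.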
# [15] = NCI Yeast Anticancer Drug Screen. Data for the rad18 strain (AID 177); conditions: S. cerevisiae rad18 mutant growth inhibition, active compounds read high
# Procedure, shortened: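 Compounds are applied to a repair-deficient yeast strain, and growth is compared with that of vehicle-treated cultures to give percent inhibition.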
# [16] = at 5.0 µM (retest, dose inferred, filed as 0.5)
# [17] = at 50.0 µM (retest, dose inferred, filed as 5.0)
compound,measurement,setting,value
O=[N+]([O-])c1cc(Cl)ccc1S(=O)(=O)c1ccc(Cl)cc1[N+](=O)[O-],growth inhibition,[1]; at 1.2 µM,-25%
same,growth inhibition,[1]; at 3.7 µM,-8%
same,growth inhibition,[1]; at 11.0 µM,40%
same,growth inhibition,[1]; at 33.0 µM,86% (active)
same,growth inhibition,[1]; at 100.0 µM,78% (active)
same,growth inhibition,[2]; at 1.2 µM,-13%
same,growth inhibition,[2]; at 3.7 µM,-19%
same,growth inhibition,[2]; at 11.0 µM,0%
same,growth inhibition,[2]; at 33.0 µM,85% (active)
same,growth inhibition,[2]; at 100.0 µM,78% (active)
same,growth inhibition,[3]; at 1.2 µM,-6%
same,growth inhibition,[3]; at 3.7 µM,20%
same,growth inhibition,[3]; at 11.0 µM,55%
same,growth inhibition,[3]; at 33.0 µM,72% (active)
same,growth inhibition,[3]; at 100.0 µM,64%
same,growth inhibition,[4]; at 1.2 µM,-29%
same,growth inhibition,[4]; at 3.7 µM,-27%
same,growth inhibition,[4]; at 11.0 µM,0%
same,growth inhibition,[4]; at 33.0 µM,84% (active)
same,growth inhibition,[4]; at 100.0 µM,78% (active)
same,growth inhibition,[5]; at 1.2 µM,-31%
same,growth inhibition,[5]; at 3.7 µM,-21%
same,growth inhibition,[5]; [16],14%
same,growth inhibition,[5]; at 11.0 µM,41%
same,growth inhibition,[5]; at 33.0 µM,90% (active)
same,growth inhibition,[5]; [17],92% (active)
same,growth inhibition,[5]; at 50.0 µM,76.8% (active)
same,growth inhibition,[5]; at 100.0 µM,81% (active)
same,growth inhibition,[6]; at 1.2 µM,-12%
same,growth inhibition,[6]; at 3.7 µM,10%
same,growth inhibition,[6]; [16],4%
same,growth inhibition,[6]; at 11.0 µM,20%
same,growth inhibition,[6]; at 33.0 µM,89% (active)
same,growth inhibition,[6]; [17],93% (active)
same,growth inhibition,[6]; at 50.0 µM,83% (active)
same,growth inhibition,[6]; at 100.0 µM,84% (active)
same,growth inhibition,[7]; at 1.2 µM,-15%
same,growth inhibition,[7]; at 3.7 µM,-11%
same,growth inhibition,[7]; at 11.0 µM,25%
same,growth inhibition,[7]; at 33.0 µM,88% (active)
same,growth inhibition,[7]; at 100.0 µM,81% (active)
same,growth inhibition,[8]; [16],16%
same,growth inhibition,[8]; [17],91% (active)
same,growth inhibition,[8]; at 50.0 µM,84.3% (active)
same,growth inhibition,[9]; [16],13%
same,growth inhibition,[9]; [17],91% (active)
same,growth inhibition,[9]; at 50.0 µM,79.9% (active)
same,growth inhibition,[10]; at 1.2 µM,-21%
same,growth inhibition,[10]; at 3.7 µM,7%
same,growth inhibition,[10]; [16],73% (active)
same,growth inhibition,[10]; at 11.0 µM,80% (active)
same,growth inhibition,[10]; at 33.0 µM,93% (active)
same,growth inhibition,[10]; [17],94% (active)
same,growth inhibition,[10]; at 50.0 µM,83.7% (active)
same,growth inhibition,[10]; at 100.0 µM,90% (active)
same,growth inhibition,[11]; at 1.2 µM,0%
same,growth inhibition,[11]; at 3.7 µM,4%
same,growth inhibition,[11]; at 11.0 µM,21%
same,growth inhibition,[11]; at 33.0 µM,88% (active)
same,growth inhibition,[11]; at 100.0 µM,84% (active)
same,growth inhibition,[12]; at 1.2 µM,-3%
same,growth inhibition,[12]; at 3.7 µM,3%
same,growth inhibition,[12]; at 11.0 µM,44%
same,growth inhibition,[12]; at 33.0 µM,85% (active)
same,growth inhibition,[12]; at 100.0 µM,80% (active)
same,growth inhibition,[13]; at 1.2 µM,-3%
same,growth inhibition,[13]; at 3.7 µM,13%
same,growth inhibition,[13]; at 11.0 µM,35%
same,growth inhibition,[13]; at 33.0 µM,91% (active)
same,growth inhibition,[13]; at 100.0 µM,84% (active)
same,growth inhibition,[14]; [16],25%
same,growth inhibition,[14]; [17],91% (active)
same,growth inhibition,[14]; at 50.0 µM,80.8% (active)
same,growth inhibition,[15]; at 1.2 µM,8%
same,growth inhibition,[15]; at 3.7 µM,9%
same,growth inhibition,[15]; at 11.0 µM,63%
same,growth inhibition,[15]; at 33.0 µM,91% (active)
same,growth inhibition,[15]; at 100.0 µM,87% (active)
CCCCCCNCCCNc1c2ccccc2nc2cccc([N+](=O)[O-])c12,growth inhibition,[1]; at 1.2 µM,43%
same,growth inhibition,[1]; at 3.7 µM,80% (active)
same,growth inhibition,[1]; at 11.0 µM,92% (active)
same,growth inhibition,[1]; at 33.0 µM,95% (active)
same,growth inhibition,[1]; at 100.0 µM,95% (active)
same,growth inhibition,[2]; at 1.2 µM,-2%
same,growth inhibition,[2]; at 3.7 µM,0%
same,growth inhibition,[2]; at 11.0 µM,8%
same,growth inhibition,[2]; at 33.0 µM,59%
same,growth inhibition,[2]; at 100.0 µM,92% (active)
same,growth inhibition,[3]; at 1.2 µM,-1%
same,growth inhibition,[3]; at 3.7 µM,5%
same,growth inhibition,[3]; at 11.0 µM,26%
same,growth inhibition,[3]; at 33.0 µM,67%
same,growth inhibition,[3]; at 100.0 µM,94% (active)
same,growth inhibition,[4]; at 1.2 µM,-4%
same,growth inhibition,[4]; at 3.7 µM,-4%
same,growth inhibition,[4]; at 11.0 µM,11%
same,growth inhibition,[4]; at 33.0 µM,78% (active)
same,growth inhibition,[4]; at 100.0 µM,94% (active)
same,growth inhibition,[5]; at 1.2 µM,24%
same,growth inhibition,[5]; at 3.7 µM,64%
same,growth inhibition,[5]; [16],69%
same,growth inhibition,[5]; at 11.0 µM,90% (active)
same,growth inhibition,[5]; at 33.0 µM,94% (active)
same,growth inhibition,[5]; [17],98% (active)
same,growth inhibition,[5]; at 50.0 µM,83.3% (active)
same,growth inhibition,[5]; at 100.0 µM,96% (active)
same,growth inhibition,[6]; at 1.2 µM,4%
same,growth inhibition,[6]; at 3.7 µM,40%
same,growth inhibition,[6]; [16],15%
same,growth inhibition,[6]; at 11.0 µM,94% (active)
same,growth inhibition,[6]; at 33.0 µM,97% (active)
same,growth inhibition,[6]; [17],99% (active)
same,growth inhibition,[6]; at 50.0 µM,88.1% (active)
same,growth inhibition,[6]; at 100.0 µM,97% (active)
same,growth inhibition,[7]; at 1.2 µM,23%
same,growth inhibition,[7]; at 3.7 µM,86% (active)
same,growth inhibition,[7]; at 11.0 µM,98% (active)
same,growth inhibition,[7]; at 33.0 µM,98% (active)
same,growth inhibition,[7]; at 100.0 µM,97% (active)
same,growth inhibition,[8]; [16],84% (active)
same,growth inhibition,[8]; [17],97% (active)
same,growth inhibition,[8]; at 50.0 µM,74.3% (active)
same,growth inhibition,[9]; [16],80% (active)
same,growth inhibition,[9]; [17],99% (active)
same,growth inhibition,[9]; at 50.0 µM,85.4% (active)
same,growth inhibition,[10]; at 1.2 µM,-10%
same,growth inhibition,[10]; at 3.7 µM,-16%
same,growth inhibition,[10]; [16],-42%
same,growth inhibition,[10]; at 11.0 µM,-12%
same,growth inhibition,[10]; at 33.0 µM,15%
same,growth inhibition,[10]; [17],98% (active)
same,growth inhibition,[10]; at 50.0 µM,43.9%
same,growth inhibition,[10]; at 100.0 µM,98% (active)
same,growth inhibition,[11]; at 1.2 µM,-1%
same,growth inhibition,[11]; at 3.7 µM,0%
same,growth inhibition,[11]; at 11.0 µM,5%
same,growth inhibition,[11]; at 33.0 µM,31%
same,growth inhibition,[11]; at 100.0 µM,96% (active)
same,growth inhibition,[12]; at 1.2 µM,2%
same,growth inhibition,[12]; at 3.7 µM,9%
same,growth inhibition,[12]; at 11.0 µM,35%
same,growth inhibition,[12]; at 33.0 µM,89% (active)
same,growth inhibition,[12]; at 100.0 µM,94% (active)
same,growth inhibition,[13]; at 1.2 µM,62%
same,growth inhibition,[13]; at 3.7 µM,80% (active)
same,growth inhibition,[13]; at 11.0 µM,90% (active)
same,growth inhibition,[13]; at 33.0 µM,93% (active)
same,growth inhibition,[13]; at 100.0 µM,95% (active)
same,growth inhibition,[14]; [16],76% (active)
same,growth inhibition,[14]; [17],98% (active)
same,growth inhibition,[14]; at 50.0 µM,78.5% (active)
same,growth inhibition,[15]; at 1.2 µM,93% (active)
same,growth inhibition,[15]; at 3.7 µM,95% (active)
same,growth inhibition,[15]; at 11.0 µM,96% (active)
same,growth inhibition,[15]; at 33.0 µM,96% (active)
same,growth inhibition,[15]; at 100.0 µM,95% (active)
